Test results: PubChem BioAssay (NCATS)
“And” between values parts separate entries of the source, which are not always exact repeats. Equal values may be shown once. Inconclusive results are not listed. The source made the active and inactive calls. Unless noted, calls follow the shape of the full dose curve.

Legend:
[1] = qHTS assay for small molecule agonists of retinoid X receptor alpha signaling (AID 588544); conditions: HEK293T RXRa-UAS-bla, beta-lactamase reporter, 18 h; 530 nm emission;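 as to activation: 0% = DMSO basal wells and 100% = reference agonist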
[2] = molecular target: Retinoic acid receptor RXR-alpha (Homo sapiens) (UniProt P19793); test: as above; conditions: HEK293T RXRa-UAS-bla, beta-lactamase reporter, 18 h; series mostly up to 76.7 µM
[3] = molecular target: Thyroid hormone receptor beta (Homo sapiens) (UniProt P10828); test: qHTS assay for small molecule agonists of thyroid hormone receptor beta signaling (AID 588545); conditions: TR-UAS-bla GripTite HEK 293, beta-lactamase ratio, agonist mode, 18 h, percent of T3 response, DMSO as zero; series mostly up to 76.7 µM;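 also: 0% = DMSO only and 100% = 10 nM T3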
Summary of the method: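 TR-UAS-bla-GripTite HEK 293 cells in medium with 2% charcoal/dextran FBS, 0.1 mM NEAA and 1 mM sodium pyruvate were treated with titrated compounds for 18 hrs at 37 C. Beta-lactamase reporter was read with CCF4 dye (ex 405, em 460/530 nm); EC50 from Hill fits.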

[4] = qHTS assay for small molecule antagonists of retinoid X receptor alpha signaling (AID 588546; active = well fitted inhibition curve with a large enough effect in the signal ratio, with a control signal flat, not every such curve was filed as active; the % refers to the signal ratio;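 also: cells stimulated with 9-cis-retinoic acid as agonist; % is scaled to controls: 0 for no effect and ±100 for the full control effect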); conditions: HEK293T RXRa-UAS-bla, beta-lactamase ratio, antagonist mode; measured here: W530 green channel, cytotoxicity proxy
Summary of the method: (§1)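 Beta-lactamase reporter inhibition, read as CCF4 fluorescence ratio (ex 405, em 460/530 nm) after 2 h at RT. HEK293T UAS-bla cells, 2500/well, were stimulated with 9-cis-RA at 500 or 100 nM final alongside test compound for 18 h at 37 C.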

[5] = molecular target: Retinoic acid receptor RXR-alpha (Homo sapiens) (UniProt P19793); test: as above; conditions: HEK293T RXRa-UAS-bla, beta-lactamase ratio, antagonist mode
Summary of the method: as §1

[6] = molecular target: Thyroid hormone receptor beta (Homo sapiens) (UniProt P10828); test: qHTS assay for small molecule antagonists of thyroid hormone receptor beta signaling (AID 588547; active = well fitted inhibition curve with a large enough effect in the signal ratio, with a control signal flat, not every such curve was filed as active; the % refers to the signal ratio;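 also: cells stimulated with 0.4 nM T3 agonist during compound exposure; % is scaled to controls: 0 for no effect and ±100 for the full control effect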); conditions: TR-UAS-bla HEK293, beta-lactamase ratio, antagonist mode, 18 h
Summary of the method: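 TR-UAS-bla GripTite HEK293 cells in 2% charcoal/dextran FBS medium; compounds 0.59 nM to 92 uM with T3 at 0.4nM final, 18 h at 37 C. Beta-lactamase read by CCF4 fluorescence (460/530 nm); Hill fits gave IC50 and efficacy.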

[7] = molecular target: Voltage-gated inwardly rectifying potassium channel KCNH2 (Homo sapiens) (UniProt Q12809); test: qHTS Assay for Small Molecule Inhibitors of the Human hERG Channel Activity (AID 588834; active = well fitted curve in the direction sought with a large enough effect; an effect the other way counts as inactive or inconclusive;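 also: top concentration of the series differs between compounds; % is scaled to controls: 0 for no effect and ±100 for the full control effect; lower thallium flux fluorescence means stronger hERG block; nearly all actives have a fitted effect of over 50% in size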); conditions: U2OS BacMam hERG, FluxOR thallium flux fluorescence; series mostly up to 92.2 µM
Summary of the method: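 U2OS cells BacMam-transduced with hERG, 2000 cells/well, compound ~10 min at 37 °C before stimulation buffer. FluxOR thallium flux fluorescence read kinetically on FDSS; decrease indicates block; AC50 from Hill fits.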

[8] = qHTS assay for small molecule agonists of the antioxidant response element (ARE) signaling pathway (AID 651741; active = well fitted activation curve with a large enough effect in the signal ratio; the % refers to the signal ratio; also: potency is read from the fitted curve at half-maximal effect; as to activation: % of control where 0% means no effect); conditions: HepG2 ARE-bla reporter, beta-lactamase FRET ratio, 16 h; series mostly up to 96 µM
Summary of the method: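 HepG2 ARE-bla cells plated at 2,000 cells/well and incubated 5 h at 37 C/5% CO2 received 23 nL compound in DMSO. After 16 h at 37 C, LiveBLAzer B/G FRET substrate was applied for 2 h at room temperature and fluorescence read.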

[9] = qHTS assay for small molecule activators of the nuclear factor-kappa B (NF-kB) signaling pathway (AID 651749; active = well fitted activation curve with a large enough effect in the signal ratio; the % refers to the signal ratio; also: % of control where 0% means no effect); conditions: NF-kB-bla ME-180 cells, beta-lactamase FRET ratio, 16 h; stronger effect = higher value
Summary of the method: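 Incubation lasted 16 hr at 37C in 5% CO2 after 23 nL compound addition to ME-180 NF-kB-bla cells. Activation appears as beta-lactamase-mediated FRET loss.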

[10] = qHTS assay for small molecule disruptors of the mitochondrial membrane potential - 1 hr assay (AID 651754); conditions: series mostly up to 92.2 µM; also: % is scaled to controls: 0 for no effect and ±100 for the full control effect; nearly all actives have a fitted effect of over 35% in size
Summary of the method: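 HepG2 cells, attached overnight at 37C, were exposed to compound or DMSO vehicle for 1 hr at 37C, 5% CO2, then stained with Mito-MPS dye for 30 min. Red aggregate versus green monomer fluorescence reports membrane potential.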

[11] = molecular target: Tumor necrosis factor (Homo sapiens) (UniProt P01375); test: qHTS assay to identify small molecules that stimulate Tumor Necrosis Factor-alpha (TNF-alpha) secretion (AID 651757; active = well fitted curve in the direction sought with a large enough effect in the signal ratio; the % refers to the signal ratio; also: 0% is about no effect); conditions: Human cells, HTRF 665/615 ratio; series mostly up to 92.2 µM
Summary of the method: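 THP-1 cells were exposed to compounds for 17 hrs at 37 C, after which secreted TNF-alpha was measured by homogeneous HTRF (TR-FRET) using cryptate- and XL665-labeled anti-TNF-alpha antibodies, read after 3 hr at room temperature.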

[12] = qHTS assay to identify small molecules that stimulate interleukin-8 (IL-8) secretion (AID 651758; active = well fitted activation curve with a large enough effect in the signal ratio; the % refers to the signal ratio; also: 0% is about no effect); conditions: HTRF ratio (665/615); series mostly up to 92.2 µM
Summary of the method: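 THP-1 cells (2000/well) exposed to compound 16 h at 37 C; secreted IL-8 then detected by HTRF with cryptate- and XL665-labelled anti-IL-8 antibody pair after 1-3 h at room temperature.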

[13] = qHTS assay for environmental chemicals that activate the Aryl hydrocarbon Receptor (AhR) signaling pathway (AID 651777; active = well fitted curve in the direction sought with a large enough effect; an effect the other way counts as inactive or inconclusive; also: % of control where 0% means no effect; nearly all actives have a fitted effect of over 15% in size); conditions: 1A2-DRE human hepatoma cells, luciferase, 24 h; activation: stronger effect = higher value
Summary of the method: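 1A2-DRE human hepatoma reporter line; 1,200 cells/well; cmpd or DMSO 24 h, 37 C/5% CO2; One-Glo 30 min RT; luciferase lum.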

[14] = molecular target: Peroxisome proliferator-activated receptor alpha (Homo sapiens) (UniProt Q07869); test: qHTS assay for small molecule agonists of the peroxisome proliferator-activated receptor alpha (PPARalpha) signaling pathway (AID 651778; active = well fitted curve in the direction sought with a large enough effect; an effect the other way counts as inactive or inconclusive; also: % of control where 0% means no effect); conditions: PathHunter PPARalpha complementation, chemiluminescence, 6 h; stronger effect = higher value
Summary of the method: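 Enzyme-fragment complementation assay in which ligand-bound PPARalpha translocates and forms an active enzyme that generates chemiluminescence. Cells were plated overnight, exposed to compound for 6 hr at 37 C, and then given detection reagent for 60 min at room temperature.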

[15] = qHTS assay for small molecule agonists of the antioxidant response element (ARE) signaling pathway measured by Nrf2-dependant transcriptional activity (AID 720636; active = well fitted curve in the direction sought with a large enough effect in the repeat runs; an effect the other way counts as inactive or inconclusive;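 also: HepG2 cells with an ARE-driven luciferase reporter; % of control where 0% means no effect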); conditions: ARE-luc HepG2, Nrf2 luciferase reporter, 16 h; series mostly up to 92.4 µM
Summary of the method: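 Cells: ARE-luc HepG2 with Nrf2-responsive luciferase. Medium contained 1% dialyzed FBS. Compound exposure lasted 16 hr at 37 C and 5% CO2, followed by ONE-Glo luciferase detection.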

[16] = qHTS assay for small molecule antagonists of the retinoid-related orphan receptor gamma (ROR-gamma) signaling pathway - cell viability counter screen (AID 720652; active = well fitted curve in the direction sought with a large enough effect in the repeat runs; an effect the other way counts as inactive or inconclusive;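 also: compound exposure lasted 16 hr before ATP read; % is scaled to controls: 0 for no effect and ±100 for the full control effect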); conditions: RORgamma reporter cell line viability counter screen; series mostly up to 92.2 µM
Summary of the method: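 Counter screen in CHO cells carrying TET-inducible ROR-gamma and an ROR response element-luciferase reporter; cells plated 5 hr, compound pinned, doxycycline added, then 16 hr at 37 C. Viability read as intracellular ATP by CellTiter-Glo luminescence.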

[17] = qHTS assay for small molecule agonists of the antioxidant response element (ARE) signaling pathway measured by Nrf2-dependant transcriptional activity - cell viability counter screen (AID 720653; active = well fitted curve in the direction sought with a large enough effect in the repeat runs; an effect the other way counts as inactive or inconclusive; also: % is scaled to controls: 0 for no effect and ±100 for the full control effect); conditions: ARE-bla HepG2 viability, CellTiter-Glo ATP luminescence, 16 h; stronger effect = lower value
Summary of the method: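 ARE-bla HepG2 cells treated with compounds for 16 h at 37C; this counter screen measures viability as intracellular ATP by CellTiter-Glo luminescence after 30 min at room temperature.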

[18] = qHTS assay for small molecule activators of the p53 signaling pathway (AID 651743; active = well fitted activation curve with a large enough effect in the signal ratio, not every such curve was filed as active; the % refers to the signal ratio; also: % of control where 0% means no effect); conditions: HCT-116 p53RE-bla, beta-lactamase FRET ratio, 16 h; stronger effect = higher value
Summary of the method: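 HCT-116 p53RE-bla, 4,000 cells/well; 5 h settle; cpd/DMSO 16 h, 37 C; LiveBLAzer B/G 2 h RT; fluorescence intensity.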

[19] = qHTS assay for small molecule disruptors of the mitochondrial membrane potential - 5 hr assay (AID 651755); conditions: JC-1-type ratio dye; series mostly up to 92.2 µM; also: % is scaled to controls: 0 for no effect and ±100 for the full control effect; nearly all actives have a fitted effect of over 40% in size
Summary of the method: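 HepG2 cells (2,000/well), attached overnight, exposed to compound 5 hr at 37C, then Mito-MPS dye 30 min. Fluorescence read for monomers (490/535 nm) and aggregates (540/590 nm).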

[20] = molecular target: Nuclear receptor ROR-gamma (Homo sapiens) (UniProt P51449); test: qHTS assay for small molecule antagonists of the retinoid-related orphan receptor gamma (ROR-gamma) signaling pathway (AID 651802; active = well fitted curve in the direction sought with a large enough effect; an effect the other way counts as inactive or inconclusive; also: % is scaled to controls: 0 for no effect and ±100 for the full control effect; nearly all actives have a fitted effect of over 60% in size); conditions: ROR-gamma antagonist cell reporter assay; series mostly up to 92.2 µM
Summary of the method: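 CHO cells carrying TET-inducible ROR-gamma and an ROR response element–luciferase reporter were exposed to compound, then induced with doxycycline. After 16hr at 37C, luminescence was read; lower signal indicates antagonism.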

Sequence of Peroxisome proliferator-activated receptor alpha (Homo sapiens) (Q07869 whole entry, looked up, the tested form may be a part): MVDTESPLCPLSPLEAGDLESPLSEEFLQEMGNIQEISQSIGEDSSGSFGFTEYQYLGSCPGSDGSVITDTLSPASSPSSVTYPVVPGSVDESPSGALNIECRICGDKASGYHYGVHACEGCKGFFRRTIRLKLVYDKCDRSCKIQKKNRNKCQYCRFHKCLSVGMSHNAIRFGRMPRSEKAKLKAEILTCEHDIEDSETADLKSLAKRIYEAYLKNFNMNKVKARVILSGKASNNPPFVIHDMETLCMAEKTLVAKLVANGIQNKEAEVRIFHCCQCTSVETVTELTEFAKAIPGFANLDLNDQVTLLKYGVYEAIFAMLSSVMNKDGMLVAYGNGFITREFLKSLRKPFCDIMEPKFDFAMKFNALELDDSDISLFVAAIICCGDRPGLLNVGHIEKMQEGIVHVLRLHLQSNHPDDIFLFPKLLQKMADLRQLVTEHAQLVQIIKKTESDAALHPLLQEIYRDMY
Sequence of Thyroid hormone receptor beta (Homo sapiens) (P10828 whole entry, looked up): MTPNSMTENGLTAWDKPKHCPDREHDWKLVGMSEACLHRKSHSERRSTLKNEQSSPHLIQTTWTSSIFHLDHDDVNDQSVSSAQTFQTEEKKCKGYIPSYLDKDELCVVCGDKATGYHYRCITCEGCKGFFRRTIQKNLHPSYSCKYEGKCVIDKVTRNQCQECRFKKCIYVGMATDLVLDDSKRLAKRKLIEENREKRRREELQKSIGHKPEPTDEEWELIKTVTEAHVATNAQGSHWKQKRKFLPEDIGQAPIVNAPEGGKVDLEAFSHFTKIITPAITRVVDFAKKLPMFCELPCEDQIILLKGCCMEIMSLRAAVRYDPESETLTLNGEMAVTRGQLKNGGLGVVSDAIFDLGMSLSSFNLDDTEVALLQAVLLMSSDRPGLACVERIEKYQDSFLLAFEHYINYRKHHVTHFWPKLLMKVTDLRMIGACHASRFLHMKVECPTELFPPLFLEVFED
Sequence of Nuclear receptor ROR-gamma (Homo sapiens) (P51449 whole entry, looked up): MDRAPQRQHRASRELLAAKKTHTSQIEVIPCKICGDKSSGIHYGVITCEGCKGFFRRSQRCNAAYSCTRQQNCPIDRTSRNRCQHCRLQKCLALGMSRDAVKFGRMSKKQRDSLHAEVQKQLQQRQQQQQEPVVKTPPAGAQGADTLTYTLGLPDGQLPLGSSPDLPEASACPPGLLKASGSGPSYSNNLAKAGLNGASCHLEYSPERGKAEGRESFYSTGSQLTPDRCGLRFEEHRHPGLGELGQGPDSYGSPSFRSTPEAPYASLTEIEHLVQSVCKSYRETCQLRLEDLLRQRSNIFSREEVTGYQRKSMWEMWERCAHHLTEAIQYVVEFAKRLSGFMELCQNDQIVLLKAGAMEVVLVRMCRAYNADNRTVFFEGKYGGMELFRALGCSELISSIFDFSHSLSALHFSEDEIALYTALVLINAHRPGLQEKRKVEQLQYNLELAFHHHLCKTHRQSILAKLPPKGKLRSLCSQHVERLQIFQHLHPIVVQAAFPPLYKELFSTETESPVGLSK
Sequence of Retinoic acid receptor RXR-alpha (Homo sapiens) (P19793 whole entry, looked up): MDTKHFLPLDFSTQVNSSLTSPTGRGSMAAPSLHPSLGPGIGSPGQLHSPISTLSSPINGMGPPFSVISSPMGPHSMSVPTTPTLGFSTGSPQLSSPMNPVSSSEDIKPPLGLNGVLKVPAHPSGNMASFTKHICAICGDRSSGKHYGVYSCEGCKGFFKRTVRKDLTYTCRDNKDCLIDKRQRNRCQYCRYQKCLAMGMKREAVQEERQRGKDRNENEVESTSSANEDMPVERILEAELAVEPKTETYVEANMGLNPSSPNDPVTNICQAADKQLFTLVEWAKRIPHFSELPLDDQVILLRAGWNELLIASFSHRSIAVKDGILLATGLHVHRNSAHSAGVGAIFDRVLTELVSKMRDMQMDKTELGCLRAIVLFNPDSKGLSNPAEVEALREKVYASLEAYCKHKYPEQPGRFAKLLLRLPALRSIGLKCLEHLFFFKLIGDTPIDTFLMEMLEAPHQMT
Sequence of Tumor necrosis factor (Homo sapiens) (P01375 whole entry, looked up): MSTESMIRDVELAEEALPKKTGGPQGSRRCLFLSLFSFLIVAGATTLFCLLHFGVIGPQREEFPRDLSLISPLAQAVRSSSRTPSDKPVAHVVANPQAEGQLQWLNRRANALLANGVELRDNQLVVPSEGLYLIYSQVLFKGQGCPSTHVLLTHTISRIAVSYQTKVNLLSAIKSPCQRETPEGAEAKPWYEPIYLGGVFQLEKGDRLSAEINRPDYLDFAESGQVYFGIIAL
Sequence of Voltage-gated inwardly rectifying potassium channel KCNH2 (Homo sapiens) (Q12809 whole entry, looked up): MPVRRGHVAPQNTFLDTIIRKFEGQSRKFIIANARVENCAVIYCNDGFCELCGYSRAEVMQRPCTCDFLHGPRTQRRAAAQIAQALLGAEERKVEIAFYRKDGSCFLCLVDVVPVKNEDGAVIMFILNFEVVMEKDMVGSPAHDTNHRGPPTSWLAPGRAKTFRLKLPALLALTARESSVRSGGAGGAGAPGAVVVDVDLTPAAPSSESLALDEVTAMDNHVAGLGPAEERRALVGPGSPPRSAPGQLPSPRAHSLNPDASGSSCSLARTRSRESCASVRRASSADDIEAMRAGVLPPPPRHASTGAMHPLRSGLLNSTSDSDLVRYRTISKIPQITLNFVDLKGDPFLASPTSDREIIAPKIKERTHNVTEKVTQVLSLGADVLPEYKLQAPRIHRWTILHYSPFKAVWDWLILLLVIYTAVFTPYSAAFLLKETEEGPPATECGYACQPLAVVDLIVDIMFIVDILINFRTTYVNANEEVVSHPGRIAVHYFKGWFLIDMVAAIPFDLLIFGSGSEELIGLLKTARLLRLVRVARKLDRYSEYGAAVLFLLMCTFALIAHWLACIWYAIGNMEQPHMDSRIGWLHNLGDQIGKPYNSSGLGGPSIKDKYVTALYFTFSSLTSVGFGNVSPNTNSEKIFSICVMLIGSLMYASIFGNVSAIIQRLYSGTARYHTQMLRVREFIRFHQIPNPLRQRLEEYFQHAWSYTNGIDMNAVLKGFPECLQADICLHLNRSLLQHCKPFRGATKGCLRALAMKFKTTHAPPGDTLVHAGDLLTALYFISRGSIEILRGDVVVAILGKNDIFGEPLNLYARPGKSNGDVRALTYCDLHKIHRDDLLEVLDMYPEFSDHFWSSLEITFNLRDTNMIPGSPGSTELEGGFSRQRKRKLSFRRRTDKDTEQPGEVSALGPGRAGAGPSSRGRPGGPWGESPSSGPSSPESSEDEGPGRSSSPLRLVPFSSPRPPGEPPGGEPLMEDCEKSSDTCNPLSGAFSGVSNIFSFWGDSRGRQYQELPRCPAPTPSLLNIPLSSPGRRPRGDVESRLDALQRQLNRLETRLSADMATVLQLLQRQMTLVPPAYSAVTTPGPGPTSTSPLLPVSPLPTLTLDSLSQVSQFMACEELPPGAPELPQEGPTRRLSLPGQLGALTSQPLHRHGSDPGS

Cc1cc(C)c(N)cc1C
-11.9%: max response [1]
inactive: outcome [2] | outcome [3] | max response [5] 16.4% | activity change % (negative = inhibition) [6] -8.09% | Potency [7] | Potency [8] | activation [9] -0.054% | Potency [10] | Potency [11] | Potency [12] | activation [13] 1.62% | max response [14] -4.75% | outcome [15] | Potency [16] | max response [17] 7.8%
3.08%: max response [4]

O=C1CCC(=O)O1
-8.25%: max response [4]
inactive: outcome [2] | outcome [3] | max response [5] -2.46% | activity change % (negative = inhibition) [6] -21.6% | Potency [7] | Potency [8] | activation [18] 0.572% | Potency [19] | Potency [11] | activation [13] -1.39% | max response [14] 3.38% | Potency [20] | outcome [15] | Potency [16] | max response [17] -3.63%
8.02%: max response [1]

O=C(Cl)c1c(Cl)cccc1Cl
-8.14%: max response [1]
inactive: outcome [2] | outcome [3] | max response [5] 4.97% | activity change % (negative = inhibition) [6] -15.6% | Potency [7] | Potency [8] | Potency [10] | Potency [19] | Potency [11] | activation [13] -1.9% | max response [14] -3.46% | Potency [20] | outcome [15] | Potency [16] | max response [17] 10.8%
-4.7%: max response [4]

Nc1cc(Cl)c(N)c(Cl)c1
-14.2%: max response [1]
7.26% and 6.97%: max response [4]
inactive: outcome [2] | outcome [3] | max response [5] -5.31% and -44.9% | activity change % (negative = inhibition) [6] -9.25% | Potency [7] | activation [18] 0.0675% and 1.35% | Potency [19] | max response [14] 1.23% and -1.85% | Potency [20] | outcome [15] | Potency [16] | max response [17] -6.05% and -8.26%
active: Potency [8] 42.2 µM

C=Cc1ccc(C=C)cc1
-3.44%: max response [4]
-1.02%: max response [1]
inactive: outcome [2] | outcome [3] | max response [5] 16.7% | activity change % (negative = inhibition) [6] -18.2% | Potency [7] | Potency [8] | activation [9] 0.161% | Potency [11] | Potency [12] | activation [13] 7.35% | max response [14] -4.42% | outcome [15] | Potency [16] | max response [17] -7.35%

CCC(C)(C)OC
-18.1%: max response [4]
10.3%: max response [1]
inactive: outcome [2] | outcome [3] | max response [5] 17% | activity change % (negative = inhibition) [6] -6.68% | Potency [7] | Potency [8] | activation [9] -0.279% | Potency [10] | Potency [19] | Potency [11] | activation [13] 0.579% | max response [14] -8.98% | Potency [20] | outcome [15] | Potency [16] | max response [17] -14.5%

COc1ccc(N)c(C)c1
-12.9%: max response [1]
inactive: outcome [2] | outcome [3] | max response [5] 8.01% | activity change % (negative = inhibition) [6] -12.3% | Potency [7] | Potency [8] | activation [9] -0.857% | Potency [10] | Potency [19] | Potency [11] | activation [13] 1.75% | max response [14] -5.31% | Potency [20] | outcome [15] | Potency [16] | max response [17] -1.87%
-2.69%: max response [4]

Cc1ccc2oc(=O)ccc2c1
-0.906%: max response [4]
active: Potency [8] 8.63 µM
0.296% and 3.97%: max response [1]
inactive: outcome [2] | outcome [3] | max response [5] -15.9% | activity change % (negative = inhibition) [6] -13% and 13.3% | Potency [7] | activation [9] -0.483% and -1.78% | Potency [10] | Potency [19] | Potency [11] | activation [13] 8.69% and -0.308% | max response [14] 7.89% and -0.114% | Potency [16] | max response [17] -9.69% and -6.43%

CC(=O)OC(C)C
0.6%: max response [1]
7.8%: max response [4]
inactive: outcome [2] | outcome [3] | max response [5] 7.02% | activity change % (negative = inhibition) [6] 7.16% | Potency [7] | Potency [8] | activation [18] -0.528% | Potency [10] | Potency [19] | Potency [11] | activation [13] -2.35% | Potency [20] | outcome [15] | Potency [16] | max response [17] -4.19%

CCCC(Cl)CCCC(Cl)CCC(Cl)CCC(Cl)CCC(Cl)CCCC(Cl)CCC (stereo unspecified)
-0.455%: max response [4]
-10.5%: max response [1]
inactive: outcome [2] | outcome [3] | max response [5] -10.6% | activity change % (negative = inhibition) [6] -14.9% | Potency [7] | activation [18] 0.55% | activation [9] 0.0275% | Potency [10] | Potency [19] | Potency [11] | activation [13] -0.261% | max response [14] -3.72% | Potency [20] | outcome [15] | Potency [16] | max response [17] -6.05%

CCOc1cccc(N)c1
-8.66%: max response [1]
5.53%: max response [4]
inactive: outcome [2] | outcome [3] | max response [5] -4.73% | activity change % (negative = inhibition) [6] -0.0909% | Potency [7] | activation [18] 0.42% | activation [9] -0.866% | Potency [10] | Potency [19] | Potency [11] | max response [14] 0.865% | Potency [20] | outcome [15] | Potency [16] | max response [17] -7.78%
